Bioassay records: PubChem BioAssay, National Center for Advancing Translational Sciences (NCATS)
ALOX12 inhib – 12-hLO (ALOX12) enzyme inhibition; Potency, µM (top dose mostly 57.1 µM), for the others: top-dose activity change, negative = inhibition, usual class: inhibitors; 150,000 compounds, 0.12% hits; AID 1452; purified 12-hLO, xylenol orange hydroperoxide absorbance; active = well fitted inhibition curve with a large enough effect; inconclusive = small, poorly fitted or top-dose-only effect; also: potency is read from the fitted curve at half-maximal effect; nearly all actives have a fitted effect of over 55% in size
Target sequence (P18054 whole entry, looked up): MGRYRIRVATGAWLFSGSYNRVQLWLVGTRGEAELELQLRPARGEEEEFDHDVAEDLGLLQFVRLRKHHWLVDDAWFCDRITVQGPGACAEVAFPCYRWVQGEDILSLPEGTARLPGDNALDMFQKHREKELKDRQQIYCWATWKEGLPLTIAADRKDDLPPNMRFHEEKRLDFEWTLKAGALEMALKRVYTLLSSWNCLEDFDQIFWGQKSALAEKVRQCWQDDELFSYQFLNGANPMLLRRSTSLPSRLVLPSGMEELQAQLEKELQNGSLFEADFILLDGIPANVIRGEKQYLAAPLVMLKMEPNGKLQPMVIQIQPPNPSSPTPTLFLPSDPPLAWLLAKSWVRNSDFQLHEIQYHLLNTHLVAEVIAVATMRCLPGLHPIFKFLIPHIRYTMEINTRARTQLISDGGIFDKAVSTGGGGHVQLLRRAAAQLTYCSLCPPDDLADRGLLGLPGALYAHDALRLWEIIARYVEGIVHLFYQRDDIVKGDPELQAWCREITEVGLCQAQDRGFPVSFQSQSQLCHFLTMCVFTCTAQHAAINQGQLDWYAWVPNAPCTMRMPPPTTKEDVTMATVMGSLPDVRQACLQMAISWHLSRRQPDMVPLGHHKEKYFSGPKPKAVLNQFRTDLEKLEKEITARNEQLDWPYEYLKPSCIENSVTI
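Hydroperoxide formation by human 12-lipoxygenase from 40 uM arachidonic acid was followed colorimetrically via ferric-xylenol orange complex, using the 573/405 nm absorbance ratio. Enzyme concentration was 150 nM, with 30 min reaction at room temperature.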
HPGD inh – inhibitors of human 15-hydroxyprostaglandin dehydrogenase (HPGD); P15428; purified HPGD, NADH fluorescence kinetic, PGE2 substrate; Potency, µM, for inactives: at the highest dose activity change, negative = inhibition, hits mostly inhibitors; 150,000 compounds, 4.3% hits; also: potency is read from the fitted curve at half-maximal effect
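20 nM HPGD preincubated 15 min at room temperature with compound in 50 mM Tris-HCl pH 8, 0.01% Tween 20. Started with 1 mM NAD+ and 30 uM prostaglandin E2; NADH fluorescence (360/450 nm) read 5 times over 30-s intervals, last minus first.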
Lamin A splicing – changes lamin A minigene splicing in HeLa cells; HeLa LMNA splicing GFP/RFP minigene ratio, 48 h; Potency, µM (series often up to 46.1 µM), without a hit: top-dose ratio change, negative = inhibition, actives largely listed as inhibitors; 200,000 compounds, 0.01% hits; active = well fitted inhibition curve with a large enough effect in the signal ratio, with a control signal flat, not every such curve was filed as active; inconclusive = small, poorly fitted or top-dose-only effect, or effect the other way, or a change in a side signal; the % refers to the signal ratio; also: potency is read from the fitted curve at half-maximal effect
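S3 HeLa cells stably expressing lamin A-EGFP splicing minigene plus DsRed2, 600 cells/well, 48 h compound exposure at 37C. Laser-scanning cytometry; analysed as GFP (500-530 nm)/RFP (575-640 nm) total intensity ratio; 0.5% DMSO vehicle.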
PNC inhibitor – perinucleolar compartment assembly inhibition | PC3M PTB-GFP, PNC prevalence imaging, 16 h; active compounds read low | AID 2417 | activity change (PNC), negative = inhibition, % at 10 µM | 140,000 compounds, 3.1% hits;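 active = readout at or below -70, meaning at least 70% loss of cells showing the perinucleolar compartment, a nuclear body marking cancer cells; inconclusive = readout between -30 and a set limit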;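 also: plate controls were DMSO wells for no effect and camptothecin positive control wells for full effect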
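Compounds are pinned in duplicate onto adhered PC3M cells stably expressing GFP-tagged PTB and incubated 16 h at 37 C. Cells are then fixed, nuclei stained with Hoechst, and PNC-positive cells counted.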
ALDH1A1 inh – ALDH1A1 (human) enzyme inhibition. P00352. Purified ALDH1A1, NADH fluorescence, propionaldehyde substrate. Potency, µM (titrated, usually from 75.3 µM), without a hit: top-dose activity, negative = inhibition, most hits filed as inhibitors. 220,000 compounds, 7.3% hits. AID 1030;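 also: potency is read from the fitted curve at half-maximal effect; plate controls were no enzyme wells and a reference inhibitor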
The depositor's hits bear a star; u = inconclusive; x = not tested or not shown; [ ] = another dose, or the depositor's remark. A selection: hits, their analogues and other compounds. The true share with any hit is near 10%. Unless noted, calls follow the shape of the dose curve; as a rule, active = well fitted inhibition curve with a large enough effect (not every such curve was filed as active); inconclusive = small, poorly fitted or top-dose-only effect, or another doubt; inactive = no such curve, though single readings can be large or run the other way. Unless noted, % is scaled to controls: 0 for no effect and ±100 for the full control effect.

SMILES | ALOX12 inhib | HPGD inh | Lamin A splicing | PNC inhibitor | ALDH1A1 inh
Cc1nn(C)c2c1c(-c1ccccc1)cc(=O)n2CC(=O)NC(C)c1ccccc1 (configuration not stated) | x | x | 19%[46 µM] | x | x
CC(=O)N1CCCc2cc(S(=O)(=O)N(C)Cc3ccccc3)ccc21 | -8% | 32µM* | -14% | 5 | u
Oc1[nH]c2c(Cl)cc(Cl)cc2c1N=NC(=S)NCC1CCCO1 (configuration not stated) | -3% | -10% | u | 23 | 0.45µM*
COc1ccc(S(=O)(=O)NCCc2sc(-c3cccc(F)c3)nc2C)cc1 | x | x | 10%[46 µM] | x | x
CC(=O)NCCNc1nc(-c2ccccc2C)nc2ccccc12 | x | x | -8% | x | u
N#CC(C#N)=C(N)/C(C#N)=C/c1ccc(O)cc1 | -4% | u | -5% | x | 2.2µM*
Cc1ccc(Nc2c([N+](=O)[O-])c(=O)n(C)c3ccccc23)cc1C | -2% | -11% | -21% | 4 | 8.9µM*
CC(=O)N1CCC2(CCCN(Cc3cc(C(F)(F)F)cc(C(F)(F)F)c3)C2)CC1 | 5% | -6% | x | x | 0%
CCOc1cc(CO)cc(Br)c1OCC(N)=O | x | x | 19%[46 µM] | x | 4%
COc1cc2c(cc1OC)C(c1ccccc1)N(C(=O)c1ccco1)CC2 (configuration not stated) | -4% | u | -3% | 38 | u
COc1cc(C/C=C\c2ccccc2)c(OC)cc1O | x | -20% | x | x | 25µM*
Cc1ccc(-c2ccc(=O)n(CC(=O)NC(C)c3ccccc3)n2)cc1 (configuration not stated) | x | x | 13%[46 µM] | x | x
Cn1c(=O)c2c(nc(SCCN3CCOCC3)n2Cc2ccc(F)cc2)n(C)c1=O | 3% | -2% | 0% | 3 | -18%
CO[C@@H]1/C=C\CC(=O)N[C@@H](C)C(=O)OC[C@@H](OC)[C@H](C)CCCC(=O)OC[C@H]1C | x | x | x | x | -2%[13.5 µM]
CCOc1ccc(C(C)NC(=O)C2CCC2)cc1 (configuration not stated) | 21% | 25µM* | 2% | 21 | -1%
COc1cc2c(cc1OC)CN(C(=O)CSc1nc3[nH]ncc3c(=O)n1-c1ccccc1)CC2 | 0% | -14% | -7% | 14 | 28µM*
CC1=Nn2c(nnc2-c2n[nH]c3c2CCC3)SC1 | 5% | -3% | -3% | u | 1%
O=C(CNC(=O)c1ccccc1C(=O)O)c1ccccc1 | -6% | -6% | 3% | 22 | 25µM*
COc1ccc(/C=C/C(=O)c2cccs2)c(OC)c1 | -2% | u | x | x | u
COc1ccc(OC)c(C2=Nn3c(nnc3-c3ccco3)SC2)c1 | -4% | 28µM* | -2% | 38 | -5%
COc1ccc(/C=N/O)cc1COc1ccc(NC(C)=O)cc1 | 16% | 25µM* | -12% | 18 | 2%
COc1cccc(-c2cc(NCc3ccccc3OC)ncn2)c1 | x | x | u | x | 9%
COc1ccc(CN2CC(=O)N(c3ccccc3C)C2=S)cc1OC | x | x | x | x | 11%
CN(C)c1ncc2nc(-c3cn(C)c4ccccc34)c(=O)n(C[C@H]3CCCO3)c2n1 | x | x | 4% | x | -3%
CCN(CC)S(=O)(=O)c1ccc(NC2=NS(=O)(=O)c3ccccc32)cc1 | 1% | -17% | 0% | 12 | u
SMILES | ALOX12 inhib | HPGD inh | Lamin A splicing | PNC inhibitor | ALDH1A1 inh
CC(C)c1ccc(OCc2ccc(C(=O)O)o2)cc1 | x | x | -16%[46 µM] | x | x
C[C@@H]1C(=O)OC2C[C@@]34[C@H]5C[C@@H](C(C)(C)C)[C@@]36C(O)C(=O)O[C@H]6O[C@@]4(C(=O)O5)[C@]21O (some centres not stated) | -2%[0.00818 µM] | 4% | x | x | 0%
O=C(O)c1cccc2c1C(=O)c1ccccc1-2 | x | x | u | x | 22µM*
COc1ccc(CCN2C(=O)C3C4C=CC(C5CC45)C3C2=O)cc1OC (configuration not stated) | x | x | x | x | 4µM*
Nc1cccc(B(O)O)c1 | 0% | -2% | x | x | u
COc1ccc(CNC(=O)c2ccc(S(=O)(=O)N3CCCC3)cc2)cc1OC | 2% | -14% | 2% | -4 | 10µM*
Oc1ccc(CNCc2ccccc2)c2cccnc12 | -20%[11.4 µM] | -3% | x | x | 17%[13.5 µM]
Cc1ccc2c(c1)C1C=CCC1C(C(=O)O)N2 (configuration not stated) | -3% | 20µM* | -10% | 36 | u
CC(C)(C(O)c1ccc([N+](=O)[O-])cc1)[N+](=O)[O-] (configuration not stated) | x | -3% | x | x | u
CCCN1C(=O)C(O)(C2CC(=O)CC(C)(C)O2)c2ccccc21 (configuration not stated) | -1% | -1% | 7% | 29 | 0.79µM*
CCOc1ccccc1-n1c(=S)sc2c(=O)n(-c3ccc(C)cc3)c(=S)[nH]c21 | x | x | x | x | 7.9µM*
Cc1ccccc1-n1c(C)nnc1SCC(=O)N1CCc2ccccc2C1 | -2% | -30% | -2% | -107* | -6%
O=C(Nc1cccc(F)c1)N1CC2(CCN(C(=O)c3ccncc3)CC2)C1 | 7% | -22% | x | x | -9%
Cc1ccc(C2C3=C(CCCC3=O)Nc3[nH]c(=S)[nH]c(=O)c32)cc1 (configuration not stated) | u | 10µM* | 3% | 6 | u
COc1cc(NC(=O)CN2Cc3ccccc3C2=O)cc(OC)c1OC | x | x | -3%[46 µM] | x | x
COC(=O)/C(C#N)=C1/SC=C(C)N1c1ccccc1 | 7% | -17% | 5% | u | 11µM*
COC(=O)c1cnn2c(C)c(Cc3cccc(F)c3)c(C)nc12 | -1% | u | -17% | -88* | u
CC(C)(C)NS(=O)(=O)c1ccc(CCC(=O)Nc2ccc3c(c2)OCO3)cc1 | 3% | -6% | -8% | -21 | 0.18µM*
CCN(C(=O)CN(C)Cc1cccc(Cl)c1Cl)c1c(N)n(Cc2ccccc2)c(=O)[nH]c1=O | -2% | -15% | -6% | -98* | 8%
CC(C)C(=O)NC(=O)C1CCCN1C(=O)/C=C/c1ccccc1 (configuration not stated) | x | x | x | x | -1%[13.5 µM]
C[C@H]1Cc2c(COc3ccccc3)nc3c(c2CO1)CN(C(=O)C1CC1)CC3 | 1%[11.4 µM] | 0% | -2%[9.22 µM] | x | 2%[13.5 µM]
O=C(O)[C@@H]1[C@@H](C(=O)NCc2ccccn2)[C@@H]2C=C[C@@H]1O2 | 1%[11.4 µM] | -6% | x | x | -9%[13.5 µM]
CCC(C)(C)NC(=O)CN(Cc1ccccc1Cl)C(=O)CCC(=O)Nc1cc(C)ccn1 | x | x | 0%[46 µM] | x | 14µM*
CN(c1ccccc1C(=O)Nc1ccccc1C(=O)NCc1ccco1)S(C)(=O)=O | 2% | -12% | -3% | -117* | -2%
O=C(C[C@@H](C(=O)O)N1CCOCC1)c1ccccc1 | 0%[11.4 µM] | -3% | x | x | 6%[13.5 µM]
COc1ccc(N2CCN(S(=O)(=O)CCNC(=O)c3ccc(OC(C)C)cc3)CC2)cc1 | x | x | -1%[46 µM] | x | x
O=C(C1CCN(S(=O)(=O)c2cccc3nsnc23)CC1)N1CC=C(c2ccccc2)CC1 | -2% | -21% | -5% | u | u
O=C(O)COc1ccccc1C1C2C(=O)N(c3ccccc3)C(=O)C2ON1c1ccccc1 (configuration not stated) | -5% | -6% | 2% | 25 | 25µM*
COc1ccc(NS(=O)(=O)c2ccc(O)c(NC(=O)c3ccc(S(=O)(=O)N4CCCCCC4)cc3)c2)cc1 | -2% | -6% | u | 51 | 2%
